The results in this text go back to PubChem BioAssay (NCATS).

Test [1] has as its target Estrogen receptor (Homo sapiens) (UniProt P03372). Put plainly: qHTS assay for small molecule antagonists of estrogen receptor alpha signaling (AID 588513; active = well fitted curve in the direction sought with a large enough effect in the signal ratio, with a control signal flat, not every such curve was filed as active; the % refers to the signal ratio; note: % is set by controls: 0 for no effect and ±100 for the full control effect). Put shortly:
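Cells were plated at 5000/well and incubated 4 h at 37 C. Compounds were added as 1:2 dilution series, duplicates. 17-beta-estradiol (0.5nM final) was added for 18 h before CCF4 detection.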
For orientation: Quantitative high-throughput screening tests each substance at several concentrations.

For test [2] the target is unchanged. Description: qHTS assay for small molecule agonists of estrogen receptor alpha signaling (AID 588514; calls by dose curve;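 note: 0% = vehicle only and 100% = reference agonist; nearly all actives have a fitted effect of over 70% in size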). Put shortly: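 Cells were plated at 5000/well, incubated 4 hrs at 37 C, dosed with compound titration series, incubated 18 hrs at 37 C, loaded with CCF4 dye for 2 hrs at RT, then fluorescence was read.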
The target of test [3] is Glucocorticoid receptor (Homo sapiens) (UniProt P04150). Description: qHTS assay for small molecule agonists of glucocorticoid receptor signaling (AID 588532; active = well fitted curve in the direction sought with a large enough effect in the signal ratio, with a control signal flat; the % refers to the signal ratio;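 note: 100% = dexamethasone at 0.1 µM and 0% = DMSO only wells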). Conditions: HeLa MMTV-bla, beta-lactamase ratio, agonist, 18 h; stronger effect = higher value; percent of dexamethasone control, DMSO zero. Put shortly: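 Titration series, up to 92 uM, applied to GRE-bla HeLa cells for 18 h at 37 C. Detection by CCF4 FRET substrate after 2 h at RT.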

For test [4] the target is unchanged. Put plainly: qHTS assay for small molecule antagonists of glucocorticoid receptor signaling (AID 588533; active = well fitted inhibition curve with a large enough effect in the signal ratio, with a control signal flat, not every such curve was filed as active; the % refers to the signal ratio;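 note: cells stimulated with 2 nM dexamethasone as agonist; % is set by controls: 0 for no effect and ±100 for the full control effect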). The gist of the method: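 Antagonist-mode qHTS: compound titrations added to GRE-bla HeLa cells, then dexamethasone 2 nM final; 18 h, 37 C. CCF4 FRET fluorescence normalized to dexamethasone and DMSO; IC50 from Hill fit.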
A short description of test [5]: qHTS assay for small molecule antagonists of peroxisome proliferator-activated receptor delta signaling (AID 588535; active = well fitted inhibition curve with a large enough effect in the signal ratio, with a control signal flat, not every such curve was filed as active; the % refers to the signal ratio;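 for max response: cells co-treated with a PPAR-delta agonist as stimulator during compound exposure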). Conditions: HEK293T PPARd-UAS-bla, beta-lactamase FRET ratio, 18 h; 460 nm channel. The gist of the method: (§1)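 Reporter: UAS-bla under PPAR-delta response element, HEK293T host. Medium: 2% charcoal/dextran FBS. Dosing: titration, 18 hrs, 37 C. Detection: CCF4, 2 hrs RT, 405 ex/460 and 530 em.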

Test [6] deals with Peroxisome proliferator-activated receptor delta (Homo sapiens) (UniProt Q03181). The test is described as above. The gist of the method:
as §1

A short description of test [7]: qHTS assay for small molecule agonists of retinoid X receptor alpha signaling (AID 588544; calls by dose curve;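 for activation: 0% = DMSO basal wells and 100% = reference agonist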). Conditions: HEK293T RXRa-UAS-bla, beta-lactamase reporter, 18 h; 530 nm emission.
Test [8] addresses Retinoic acid receptor RXR-alpha (Homo sapiens) (UniProt P19793). The description is as above.
In test [9] the target is Thyroid hormone receptor beta (Homo sapiens) (UniProt P10828). Put plainly: qHTS assay for small molecule agonists of thyroid hormone receptor beta signaling (AID 588545; calls by dose curve;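 note: 0% = DMSO only and 100% = 10 nM T3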). Put shortly:
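Stimulation of a TR-driven beta-lactamase reporter was quantified in GripTite HEK 293 cells. Compound series ran for 18 hrs; curves were normalized to T3 and DMSO controls and fitted to yield EC50.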

Test [10] in a line: qHTS assay for small molecule antagonists of retinoid X receptor alpha signaling (AID 588546; active = well fitted inhibition curve with a large enough effect in the signal ratio, with a control signal flat, not every such curve was filed as active; the % refers to the signal ratio;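 note: cells stimulated with 9-cis-retinoic acid as agonist; % is set by controls: 0 for no effect and ±100 for the full control effect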). As to conditions: HEK293T RXRa-UAS-bla, beta-lactamase ratio, antagonist mode; measured here: W530 green channel, cytotoxicity proxy. Put shortly:
(§2)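 Beta-lactamase reporter inhibition, read as CCF4 fluorescence ratio (ex 405, em 460/530 nm) after 2 h at RT. HEK293T UAS-bla cells, 2500/well, were stimulated with 9-cis-RA at 500 or 100 nM final alongside test compound for 18 h at 37 C.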

Test [11] in a line: qHTS assay for small molecule activators of the nuclear factor-kappa B (NF-kB) signaling pathway (AID 651749; active = well fitted activation curve with a large enough effect in the signal ratio; the % refers to the signal ratio; note: series mostly up to about 77 µM; % of control where 0% means no effect). Conditions: NF-kB-bla ME-180 cells, beta-lactamase FRET ratio, 16 h; activation: stronger effect = higher value. The gist of the method: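 Screening used 2,000 ME-180 reporter cells per well exposed to pinned compound (23 nL) or DMSO; after 16 hr at 37C, beta-lactamase expression under NF-kB control was assessed through FRET.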

The target in test [12] is Peroxisome proliferator-activated receptor alpha (Homo sapiens) (UniProt Q07869). Put plainly: qHTS assay for small molecule agonists of the peroxisome proliferator-activated receptor alpha (PPARalpha) signaling pathway (AID 651778). Note: % of control where 0% means no effect. Conditions: PathHunter PPARalpha complementation, chemiluminescence, 6 h; max response: stronger effect = higher value. Put shortly:
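Cells plated at 2,000/well and held overnight at 37 C, 5% CO2, then compound added by pin tool for 6 hr; after PathHunter detection reagent and 60 min at room temperature, chemiluminescence from enzyme complementation was read.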

Test [13] in a line: qHTS assay for small molecule agonists of the antioxidant response element (ARE) signaling pathway measured by Nrf2-dependant transcriptional activity (AID 720636; active = well fitted curve in the direction sought with a large enough effect in the repeat runs; an effect the other way counts as inactive or inconclusive; note: % of control where 0% means no effect). Put shortly:
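Attachment 6 hr at 37 C, then compound versus DMSO vehicle for 16 hr in ARE-luc HepG2 cells (1% dialyzed FBS); luminescence recorded 30 min after ONE-Glo addition at room temperature.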

A short description of test [14]: qHTS assay for small molecule agonists of the antioxidant response element (ARE) signaling pathway measured by Nrf2-dependant transcriptional activity - cell viability counter screen (AID 720653; active = well fitted curve in the direction sought with a large enough effect in the repeat runs; an effect the other way counts as inactive or inconclusive; note: potency is the fitted concentration of half-maximal effect). As to conditions: ARE-bla HepG2 viability, CellTiter-Glo ATP luminescence, 16 h; max response: stronger effect = lower value. Put shortly:
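ARE-bla HepG2 cells (2,000/well) rested 5 hrs at 37C/5% CO2, then exposed to compounds in DMSO for 16 hrs. Viability was read in the same wells as intracellular ATP by luminescence, 30 min at room temperature after reagent addition.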

Test [15] in a line: qHTS assay for cell viability of HEK293 cells (AID 743288). Note: nearly all actives have a fitted effect of over 50% in size. Note: potency is the fitted concentration of half-maximal effect. As to conditions: ATP luminescence (CellTiter-Glo), 18 h; max response: stronger effect = lower value. Put shortly:
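The Tox21 protocol used parental HEK293 cells treated for 18 h at 37 C with compounds delivered by pintool; ATP-coupled luminescence after 30 min at room temperature gave viability.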

Test [16] is described as follows: qHTS assay for cell viability of the p53RE-bla HCT-116 cell line (AID 743292). Note: nearly all actives have a fitted effect of over 55% in size. Note: potency is the fitted concentration of half-maximal effect. The gist of the method:
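Compound-exposed HCT-116 (p53RE-bla) cells, 4,000 per well, were kept 16 h at 37 C following a 5 h preincubation. Cell number was estimated from total ATP by CellTiter-Glo luminescence read after 30 min at room temperature.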

Test [17] concerns the target Nuclear receptor subfamily 1 group I member 2 (Rattus norvegicus) (UniProt Q9R1A7). Put plainly: qHTS assay for small molecule activators of the rat pregnane X receptor (rPXR) signaling pathway (AID 651751; call rule not given here; note: 0% is about no effect). Conditions: rPXR reporter cells, luciferase (One-Glo), 24 h.
The nature of test [18]: qHTS assay for small molecule activators of the human pregnane X receptor (PXR) signaling pathway (AID 720659; call rule not given here; note: 0% is about no effect).
The target of test [19] is Retinoic acid receptor RXR-alpha (Homo sapiens) (UniProt P19793). Description: qHTS assay for small molecule antagonists of retinoid X receptor alpha signaling (AID 588546).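 Note: cells stimulated with 9-cis-retinoic acid as agonist; % is set by controls: 0 for no effect and ±100 for the full control effect.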 As to conditions: HEK293T RXRa-UAS-bla, beta-lactamase ratio, antagonist mode. Put shortly: as §2
Test [20] can be described thus: qHTS assay for environmental chemicals that activate the Aryl hydrocarbon Receptor (AhR) signaling pathway (AID 651777). Note: % of control where 0% means no effect; nearly all actives have a fitted effect of over 15% in size. As to conditions: 1A2-DRE human hepatoma cells, luciferase, 24 h; activation: stronger effect = higher value. The gist of the method: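 Concentration–response screening used 1,200 1A2-DRE cells per well, 24 hr compound exposure (37 C, 5% CO2), and One-Glo luminescence as the AhR-driven CYP1A2 reporter signal.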

Inconclusive results are not listed. Calls of active or inactive are those of the source. Unless noted, calls come from the whole dose curve; as a rule, active = well fitted curve in the direction sought with a large enough effect; inconclusive = small, poorly fitted or top-dose-only effect, or another doubt; inactive = no such curve, though single readings can be large; an effect the other way counts as inactive or inconclusive.

Glucocorticoid receptor (Homo sapiens), sequence (P04150 whole entry, looked up): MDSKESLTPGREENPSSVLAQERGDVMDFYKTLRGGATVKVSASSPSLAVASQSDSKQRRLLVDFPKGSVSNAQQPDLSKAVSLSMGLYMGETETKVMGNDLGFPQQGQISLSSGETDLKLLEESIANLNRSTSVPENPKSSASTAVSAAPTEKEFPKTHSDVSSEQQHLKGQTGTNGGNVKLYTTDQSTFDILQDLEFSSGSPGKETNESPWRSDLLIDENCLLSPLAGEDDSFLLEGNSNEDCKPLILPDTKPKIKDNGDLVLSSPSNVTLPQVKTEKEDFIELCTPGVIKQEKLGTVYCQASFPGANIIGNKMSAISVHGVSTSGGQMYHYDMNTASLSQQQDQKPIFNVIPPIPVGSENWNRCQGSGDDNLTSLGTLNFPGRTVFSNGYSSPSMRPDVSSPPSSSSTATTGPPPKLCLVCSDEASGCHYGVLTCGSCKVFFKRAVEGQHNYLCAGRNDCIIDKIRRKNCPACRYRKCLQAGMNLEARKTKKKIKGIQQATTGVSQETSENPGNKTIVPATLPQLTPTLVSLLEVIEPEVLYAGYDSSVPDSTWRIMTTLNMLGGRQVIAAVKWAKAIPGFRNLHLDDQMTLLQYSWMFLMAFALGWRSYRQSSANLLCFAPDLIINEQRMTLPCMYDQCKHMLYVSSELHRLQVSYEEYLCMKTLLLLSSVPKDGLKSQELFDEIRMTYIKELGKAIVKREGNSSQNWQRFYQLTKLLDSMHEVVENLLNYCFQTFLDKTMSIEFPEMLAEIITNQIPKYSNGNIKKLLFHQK
Peroxisome proliferator-activated receptor alpha (Homo sapiens), sequence (Q07869 whole entry, looked up): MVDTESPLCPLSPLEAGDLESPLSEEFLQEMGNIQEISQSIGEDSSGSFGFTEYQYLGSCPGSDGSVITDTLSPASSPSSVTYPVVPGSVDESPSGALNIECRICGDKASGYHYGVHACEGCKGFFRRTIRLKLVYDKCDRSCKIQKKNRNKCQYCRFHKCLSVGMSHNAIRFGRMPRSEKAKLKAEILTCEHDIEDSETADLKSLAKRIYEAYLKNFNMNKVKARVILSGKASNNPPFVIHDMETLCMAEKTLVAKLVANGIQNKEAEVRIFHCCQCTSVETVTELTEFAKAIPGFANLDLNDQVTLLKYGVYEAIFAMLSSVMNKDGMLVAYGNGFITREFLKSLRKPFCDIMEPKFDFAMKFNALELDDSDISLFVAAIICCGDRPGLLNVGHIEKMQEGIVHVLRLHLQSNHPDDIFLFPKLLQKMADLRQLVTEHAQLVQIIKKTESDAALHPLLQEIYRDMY
Peroxisome proliferator-activated receptor delta (Homo sapiens), sequence (Q03181 whole entry, looked up): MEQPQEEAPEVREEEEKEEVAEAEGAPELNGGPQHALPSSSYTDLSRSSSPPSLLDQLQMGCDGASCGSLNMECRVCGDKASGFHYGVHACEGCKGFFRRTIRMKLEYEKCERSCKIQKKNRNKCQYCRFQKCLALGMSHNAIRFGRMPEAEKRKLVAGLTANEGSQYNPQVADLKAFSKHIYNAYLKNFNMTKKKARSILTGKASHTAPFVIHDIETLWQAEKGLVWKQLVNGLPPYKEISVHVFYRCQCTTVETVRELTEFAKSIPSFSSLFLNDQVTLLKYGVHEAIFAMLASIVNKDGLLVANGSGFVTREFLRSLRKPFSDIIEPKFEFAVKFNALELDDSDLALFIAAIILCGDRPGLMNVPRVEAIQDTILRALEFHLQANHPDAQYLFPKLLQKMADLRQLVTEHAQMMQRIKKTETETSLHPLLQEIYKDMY
Nuclear receptor subfamily 1 group I member 2 (Rattus norvegicus), sequence (Q9R1A7 whole entry, looked up): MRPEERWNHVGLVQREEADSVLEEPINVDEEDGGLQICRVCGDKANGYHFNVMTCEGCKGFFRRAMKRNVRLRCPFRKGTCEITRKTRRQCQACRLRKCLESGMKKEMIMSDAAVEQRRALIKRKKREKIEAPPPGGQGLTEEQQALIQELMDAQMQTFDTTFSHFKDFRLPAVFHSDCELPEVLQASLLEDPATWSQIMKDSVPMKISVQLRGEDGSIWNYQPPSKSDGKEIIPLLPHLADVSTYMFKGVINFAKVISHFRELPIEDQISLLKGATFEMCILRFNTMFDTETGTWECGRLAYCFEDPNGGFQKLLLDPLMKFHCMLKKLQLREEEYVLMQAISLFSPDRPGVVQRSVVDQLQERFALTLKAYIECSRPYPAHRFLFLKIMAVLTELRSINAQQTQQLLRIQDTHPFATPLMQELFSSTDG
Estrogen receptor (Homo sapiens), sequence (P03372 whole entry, looked up): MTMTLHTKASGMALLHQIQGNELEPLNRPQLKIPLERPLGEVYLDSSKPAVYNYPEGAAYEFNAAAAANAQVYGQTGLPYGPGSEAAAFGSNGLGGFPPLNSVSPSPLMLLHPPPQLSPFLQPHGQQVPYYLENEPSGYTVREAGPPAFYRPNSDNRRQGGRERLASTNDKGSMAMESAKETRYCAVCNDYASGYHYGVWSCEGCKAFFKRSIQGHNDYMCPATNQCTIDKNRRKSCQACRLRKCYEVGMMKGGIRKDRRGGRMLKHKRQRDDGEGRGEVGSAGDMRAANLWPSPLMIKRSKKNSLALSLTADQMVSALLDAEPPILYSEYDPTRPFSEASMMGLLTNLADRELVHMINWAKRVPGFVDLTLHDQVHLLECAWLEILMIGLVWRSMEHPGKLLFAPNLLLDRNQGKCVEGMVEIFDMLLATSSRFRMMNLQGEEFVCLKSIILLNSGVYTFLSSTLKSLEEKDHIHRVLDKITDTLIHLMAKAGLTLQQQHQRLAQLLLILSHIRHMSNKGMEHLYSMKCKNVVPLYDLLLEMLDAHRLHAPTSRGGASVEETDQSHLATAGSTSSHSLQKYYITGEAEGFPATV
Thyroid hormone receptor beta (Homo sapiens), sequence (P10828 whole entry, looked up): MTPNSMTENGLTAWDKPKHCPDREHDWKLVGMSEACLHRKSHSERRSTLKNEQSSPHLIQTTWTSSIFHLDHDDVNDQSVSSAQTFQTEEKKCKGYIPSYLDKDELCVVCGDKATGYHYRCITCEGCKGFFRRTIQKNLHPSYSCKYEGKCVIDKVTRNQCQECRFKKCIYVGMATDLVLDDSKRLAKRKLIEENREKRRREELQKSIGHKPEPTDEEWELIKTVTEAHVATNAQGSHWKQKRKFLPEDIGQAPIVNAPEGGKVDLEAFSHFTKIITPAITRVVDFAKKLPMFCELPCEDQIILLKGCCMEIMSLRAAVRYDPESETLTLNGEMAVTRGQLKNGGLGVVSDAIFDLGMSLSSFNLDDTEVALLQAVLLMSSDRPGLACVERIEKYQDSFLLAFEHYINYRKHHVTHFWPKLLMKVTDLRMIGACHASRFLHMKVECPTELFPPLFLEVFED
Retinoic acid receptor RXR-alpha (Homo sapiens), sequence (P19793 whole entry, looked up): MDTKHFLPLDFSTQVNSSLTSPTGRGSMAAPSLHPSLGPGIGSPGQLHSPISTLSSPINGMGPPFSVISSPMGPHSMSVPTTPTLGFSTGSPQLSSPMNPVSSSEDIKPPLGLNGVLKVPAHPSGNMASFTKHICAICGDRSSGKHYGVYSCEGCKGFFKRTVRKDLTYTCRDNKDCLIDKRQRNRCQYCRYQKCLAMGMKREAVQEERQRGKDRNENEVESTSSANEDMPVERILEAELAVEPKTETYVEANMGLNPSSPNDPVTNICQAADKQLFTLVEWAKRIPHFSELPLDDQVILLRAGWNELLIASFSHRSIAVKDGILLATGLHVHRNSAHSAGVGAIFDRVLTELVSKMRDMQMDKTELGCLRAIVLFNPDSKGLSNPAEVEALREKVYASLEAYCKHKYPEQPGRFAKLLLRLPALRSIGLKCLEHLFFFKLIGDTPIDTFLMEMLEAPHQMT

Turning to `CCCCC(CC)C(=O)OCCOCCOCCOC(=O)C(CC)CCCC` (stereo unspecified), the Potency result in test [1], in test [2], in test [4], in test [6], in test [8] and in [9] was “inactive” in each case. In addition, the Potency entry in test [13] and in test [16] was “inactive” in each case. Moreover, the activation in test [3] is -10% (inactive); in test [11] it was -6.56% (inactive). Also, the max response was 37.3% in test [5]; 18.8% in [7]; -5.42% in test [10]; 0.387% (inactive) in [12]; 1.57% (inactive) in test [14]; -11.7% (inactive) in [15]. In addition, the max response in [17] was 4.7% (inactive). Moreover, the call in test [18] was inactive.

Turning to `O=C(O)CCCCCCCCCCC(=O)O`, the Potency entry in test [1], in test [2], in test [4], in test [6], in test [8] and in [9] was “inactive” each time. For the same compound, the activation in test [3] was -1.99% (inactive); in [11], -0.986% (inactive); in test [20], 3.26% (inactive). Further, the max response is 18.9% in test [5]; 0.198% in test [7]; 2.61% in test [10]; 7.09% (inactive) in test [19]; -6.19% (inactive) in test [14]; -10.8% (inactive) in test [15]. Also, the max response in test [17] is 0.83% (inactive). Besides, the outcome in test [18] was inactive.

With `O=c1[nH]c(=O)c2[nH]cnc2[nH]1`, the Potency result in test [1], in test [2], in [4], in test [6], in test [8] and in [13] was “inactive” each time. In addition, the Potency entry in [16] was “inactive”. Further, the activation is 3.26% (inactive) in [3], -1.45% (inactive) in test [11] and 0.87% (inactive) in test [20]. In addition, the max response in test [5] was -11.9%; in test [7], -13.2%; in test [10], -4.54%; in test [19], -1.52% (inactive); in test [12] it was -2.27% (inactive); in [15], -12.8% (inactive). Moreover, the max response in test [17] is 0.842% (inactive). Further, the outcome in [18] was inactive.

For the compound `CCSC(=O)N(CC(C)C)CC(C)C`, the Potency entry in test [1], in [2], in test [6], in test [8], in [9] and in test [13] was “inactive” each time. In addition, in test [16], the Potency result was “inactive”. Also, the activation in [3] was -2.35% (inactive); in test [11], -0.513% (inactive); in test [20], 0.255% (inactive). Moreover, the max response was -16.2% in [5]; -8.61% in test [7]; -7.79% in test [10]; -2.54% (inactive) in test [19]; -0.436% (inactive) in [12]; -3.63% (inactive) in [14]. Also, the max response in test [15] is -1.7% (inactive); in test [17], 2.63% (inactive). Also, in [18], the compound was classed as inactive.

For `Nc1c(N=Nc2ccc(S(=O)(=O)CCOS(=O)(=O)O)cc2)c(S(=O)(=O)O)cc2cc(S(=O)(=O)O)c(N=Nc3ccc(S(=O)(=O)CCOS(=O)(=O)O)cc3)c(O)c12`, the Potency result in test [1], in test [2], in test [6], in test [8], in test [9] and in [13] was “inactive” in each case. Moreover, the max response was -15.1% in test [5]; -7.65% in test [7]; -13.3% in test [10]; -8.75% (inactive) in test [12]; -11.2% (inactive) in [17]. Moreover, the activation in test [11] is 1.61% (inactive). In addition, the figures for the Potency in test [14], in test [15] and in test [16] were 35.5 µM (active), 35.5 µM (active) and 25.1 µM (active), respectively. Also, the result in test [18] was inactive.

Regarding `CNc1nc(=O)n(C2CCC(O)CC2)c(=O)n1C` (stereo unspecified), the Potency entry in [1], in [2], in test [4], in test [6], in [8] and in test [9] was “inactive” throughout. Further, the Potency result in [16] was “inactive”. The activation was 2.82% (inactive) in test [3], -0.329% (inactive) in test [11] and -1.26% (inactive) in test [20]. Further, the max response in [5] was 29.9%; in test [7], -9.94%; in test [10], -9.65%; in test [12], -1.33% (inactive); in test [14], -6.82% (inactive); in test [15], -1.62% (inactive). The max response in [17] is -0.414% (inactive). Further, the compound was classed as inactive in test [18].
